This is part of a sample that, as a whole, favours compounds with a hit. Of some 83,000 tested, about 20% had one in any assay.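 Method: cells in 96-well plates; compound added at one concentration; 48 h incubation; percent growth measured; values under 10 scored active.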 The source made the active and inactive calls.
What was measured:
Assay in all cases: NCI-60 one-dose screen, 48 h (100 = growth as untreated, 0 = no growth, -100 = all killed)
Conditions in all cases: 10 µM unless noted
[1] = test system: NCI-H23 lung
[2] = test system: NCI-H322M lung
[3] = test system: HOP-62 NSCLC
[4] = test system: NCI-H460 lung
[5] = test system: HOP-92 NSCLC
[6] = test system: NCI-H522 lung
[7] = test system: A549/ATCC NSCLC
[8] = test system: 786-0 renal
[9] = test system: COLO 205 colon
[10] = test system: DU-145 prostate
[11] = test system: K-562 leukemia
[12] = test system: MALME-3M melanoma
[13] = test system: MDA-MB-231 breast
[14] = test system: RXF 393 renal
[15] = test system: SF-268 CNS
[16] = test system: SF-295 CNS
[17] = test system: SF-539 CNS
[18] = test system: UACC-257 melanoma
[19] = test system: M14 melanoma
[20] = test system: HCT-15 colon

Measured: growth

COc1ccc(CN2CCCC(C(=O)c3ccc(C(F)(F)F)cc3)C2)c(O)c1 (stereo not given)
active: [4] 7.11% | [6] -36.6% | [9] -23.1% | [11] 7.39% | [13] 7.33% | [16] -20.8%
inactive: [1] 37.3% | [2] 80.6% | [3] 37.5% | [5] 36.5% | [7] 32.3% | [8] 41.5% | [10] 50.6% | [12] 12.7% | [14] 20.4% | [15] 30.5% | [17] 14.8% | [18] 40.1% | [19] 18.9% | [20] 25.7%

CCOC(=O)c1ccc2[nH]c(-c3ccccc3)cc(=O)c2c1
inactive: [1] 99.7% | [2] 98.2% | [3] 106% | [4] 101% | [5] 92.5% | [6] 101% | [7] 95.7% | [8] 104% | [9] 109% | [10] 103% | [11] 97.2% | [12] 104% | [13] 94.5% | [14] 103% | [15] 103% | [16] 106% | [17] 97.2% | [18] 98.7% | [19] 98.9% | [20] 92.8%

CCOC(=O)C1=C(C)N=c2s/c(=C\c3ccccc3O)c(=O)n2C1c1ccc(OC)c2ccccc12 (stereo not given)
inactive: [1] 82.3% | [2] 10.5% | [3] 29.2% | [8] 36% | [10] 43.5% | [15] 37.6%
active: [4] -41.8% | [5] 4.78% | [6] -36.2% | [7] -21.1% | [9] -90% | [11] -48.4% | [12] -86.7% | [13] -38.9% | [14] -20.6% | [16] -83.5% | [17] -83.7% | [18] -85.8% | [19] -71.7% | [20] 1.84%

O=Cc1cc2ccccc2nc1Nc1nccs1
inactive: [1] 52.4% | [2] 91.8% | [3] 62.2% | [4] 61.8% | [5] 81% | [6] 83.1% | [7] 96.9% | [8] 69% | [9] 69.7% | [10] 80.3% | [11] 109% | [12] 73.1% | [13] 68.6% | [14] 53.2% | [15] 54.8% | [16] 92.9% | [17] 87.3% | [18] 102% | [19] 101% | [20] 46.4%

COc1cccc2cc(N(C)c3nc(C)nc4ccsc34)ccc12
inactive: [1] 22.3% | [2] 49.8% | [3] 17.1% | [8] 20.5% | [12] 52.5% | [13] 28.9% | [14] 40% | [15] 21.7% | [18] 37.7%
active: [4] 1.59% | [5] 8.89% | [6] -15.2% | [7] 7.7% | [9] -56.9% | [10] -4.03% | [11] 5.29% | [16] 3.17% | [17] -15.5% | [19] 9.85% | [20] 0.625%

COc1ccc(OC)c(/C=C/C(=O)c2c(C)nc3ccccc3c2/C=C/c2ccccc2)c1
inactive: [1] 58.8% | [2] 78.5% | [3] 90.7% | [4] 28.6% | [5] 48.5% | [6] 23.7% | [7] 55.8% | [8] 89.2% | [9] 86.4% | [10] 54.2% | [11] 17% | [12] 103% | [13] 51.9% | [14] 69.6% | [15] 73.7% | [16] 76% | [17] 99.6% | [18] 72% | [19] 81.5% | [20] 37.6%

O=C(Nc1ccc(Cl)cc1)N1CCN(c2ccc3nncn3n2)CC1
active: [3] -11.4% | [4] -27.3% | [5] -21.8% | [6] -45.1% | [7] -12% | [8] -85.9% | [9] -81.2% | [11] -61.1% | [12] -86.8% | [13] -55.5% | [14] -81.2% | [15] -48.1% | [16] -87.2% | [17] -86.7% | [18] -68.9% | [19] -87.1% | [20] 0.448%
inactive: [1] 77.2% | [2] 29.8% | [10] 36%

CCOc1ccc2c(c1)CN(Cc1ccc(Cl)cc1)CO2
active: [3] -7.93% | [8] 6.53% | [14] -3.87% | [16] -7.02% | [17] 1.31%
inactive: [1] 80.8% | [2] 69.1% | [4] 40.1% | [5] 43.4% | [6] 72.9% | [7] 18.7% | [9] 76.7% | [10] 38.3% | [11] 57.2% | [12] 30.1% | [13] 35.2% | [15] 24.9% | [18] 70.9% | [19] 55.6% | [20] 70%

COc1ccc(/C=C2\CCC/C(=C\c3ccc(OC)c(OC)c3)C2=O)cc1OC
active: [4] -46.5% | [6] -14% | [8] 0.0865% | [10] -33.9% | [14] -32.5% | [16] 1.26% | [19] -2.63% | [20] -8.77%
inactive: [1] 21.6% | [2] 45.4% | [3] 28.5% | [5] 106% | [7] 13.8% | [9] 22.6% | [11] 10.6% | [12] 42.3% | [13] 15% | [15] 30.5% | [17] 13.1% | [18] 14%

Cc1sc2ncnc(Sc3nc4ccccc4[nH]3)c2c1C
inactive: [1] 57%
active: [2] -18.4% | [3] -62.6% | [4] -78.9% | [5] -12.1% | [6] -78.6% | [7] -55.1% | [8] -94.7% | [9] -74.6% | [10] -83.2% | [11] -47.4% | [12] -82.7% | [13] -79.5% | [14] -59.7% | [15] -78.3% | [16] -81.7% | [17] -95.5% | [18] -88.6% | [19] -78.9% | [20] -38%

COc1cccc2c1C=C1CCCCC3=Cc4c(OC)cccc4OC13O2
inactive: [1] 55.9% | [2] 61.2% | [3] 56.8% | [4] 25.4% | [5] 46.8% | [6] 32.7% | [7] 45.8% | [8] 41.7% | [9] 30.6% | [10] 63.5% | [11] 17.4% | [12] 36.5% | [13] 56.7% | [14] 32.8% | [15] 50.8% | [16] 27.2% | [17] 39.4% | [18] 62.1% | [19] 27.3% | [20] 28.3%

COc1c(B(O)O)cccc1-c1nc2ccc3[nH]ncc3c2c2c1C1CCC2C1 (stereo not given)
inactive: [1] 85.1% | [2] 84.2% | [3] 65.7% | [4] 51% | [5] 108% | [6] 59.5% | [7] 26.6% | [8] 52.6% | [9] 50.4% | [10] 72.3% | [11] 55.6% | [12] 136% | [13] 71.2% | [14] 28.5% | [15] 67.4% | [16] 86% | [17] 28% | [18] 101% | [19] 84% | [20] 49.6%

O=C(O)CCCN1C(=O)C2C3CCC(C3)C2C1=O (stereo not given)
inactive: [1] 101% | [2] 107% | [3] 109% | [4] 116% | [5] 107% | [6] 88% | [7] 104% | [8] 106% | [9] 119% | [10] 115% | [11] 105% | [12] 96% | [13] 130% | [14] 83.8% | [15] 107% | [16] 109% | [17] 103% | [18] 111% | [19] 105% | [20] 103%

c1ccc(CNc2nc(Nc3ccccc3)nc3ccccc23)cc1
inactive: [1] 64.6% | [2] 46.5% | [4] 48.2% | [6] 40.7% | [7] 29.6% | [8] 38.5% | [9] 75.1% | [10] 40.5% | [11] 33.6% | [13] 66.8% | [15] 50.7% | [17] 40.2% | [18] 14.4% | [19] 55% | [20] 72.6%
active: [3] -9% | [5] -2.52% | [12] -7.75% | [14] 2.83% | [16] -61.1%

COc1ccc(/C=C2/SC(=O)N(CC(=O)N3CCN(c4cc5c(cc4F)c(=O)c(C(=O)O)cn5C4CC4)CC3)C2=O)cc1
inactive: [1] 100% | [2] 99% | [3] 97.6% | [4] 103% | [5] 113% | [6] 87.1% | [7] 92.2% | [8] 97.3% | [9] 108% | [10] 115% | [11] 110% | [12] 98.5% | [13] 103% | [14] 117% | [15] 101% | [16] 101% | [17] 91.1% | [18] 91.9% | [19] 103% | [20] 109%

CC(C)c1ccc(S(=O)(=O)NC(=O)NC2CCCC2)cc1
inactive: [1] 101% | [2] 98% | [3] 100% | [4] 104% | [5] 107% | [6] 97.2% | [7] 87.7% | [8] 103% | [9] 108% | [10] 107% | [11] 103% | [12] 97.1% | [13] 102% | [14] 115% | [15] 101% | [16] 97.7% | [17] 96.1% | [18] 95.7% | [20] 97.3%
active: [19] -52.9%
